# Measurements: PubChem BioAssay (Tox21)
# Results filed as inconclusive are left out. A call without a number means that no potency is given here. The source made the active and inactive calls. Unless noted, calls come from the whole dose curve; as a rule, active = well fitted curve in the direction sought with a large enough effect in the repeat runs; inconclusive = weak or mixed curves; inactive = no such curve, though single readings can be large; an effect the other way counts as inactive or inconclusive.
# Tests used:
# [1] = target: Acetylcholinesterase (Homo sapiens) (UniProt P22303); experiment: Acetylcholinesterase (AChE) small molecule antagonists: enzyme-based qHTS assay (AID 1347397; calls by dose curve; note: nearly all actives have a fitted effect of over 55% in size); conditions: Potency: AChE enzyme activity inhibition; outcome: AChE enzyme activity inhibition
# Acetylcholinesterase (Homo sapiens), sequence (P22303 whole entry, looked up): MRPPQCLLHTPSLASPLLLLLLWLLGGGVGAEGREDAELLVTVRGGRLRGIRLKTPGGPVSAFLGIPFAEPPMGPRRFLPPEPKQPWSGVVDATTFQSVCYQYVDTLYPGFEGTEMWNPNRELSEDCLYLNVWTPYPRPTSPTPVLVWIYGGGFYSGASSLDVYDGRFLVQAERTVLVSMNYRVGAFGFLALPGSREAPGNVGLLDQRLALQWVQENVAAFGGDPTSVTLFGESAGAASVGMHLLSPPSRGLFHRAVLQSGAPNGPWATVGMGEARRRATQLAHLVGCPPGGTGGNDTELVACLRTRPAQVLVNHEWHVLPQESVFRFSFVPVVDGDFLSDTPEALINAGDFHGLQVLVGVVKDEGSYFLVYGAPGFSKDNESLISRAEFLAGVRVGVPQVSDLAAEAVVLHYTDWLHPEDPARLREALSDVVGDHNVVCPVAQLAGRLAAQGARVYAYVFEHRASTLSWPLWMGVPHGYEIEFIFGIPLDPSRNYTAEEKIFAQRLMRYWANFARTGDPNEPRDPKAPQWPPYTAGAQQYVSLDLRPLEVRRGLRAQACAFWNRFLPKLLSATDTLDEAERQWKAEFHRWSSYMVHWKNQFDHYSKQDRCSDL
# Procedure, shortened: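 Recombinant human AChE, dispensed at 50 mU/mL, was preincubated with Tox21 10K compounds or DMSO vehicle for 30 min at room temperature. DTNB plus acetylthiocholine was then added, and thiocholine was measured colorimetrically after a further 10 min.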
# [2] = target: Acetylcholinesterase (Homo sapiens) (UniProt P22303); experiment: Acetylcholinesterase (AChE) small molecule antagonists: fluorescence cell-based qHTS assay (AID 1347398; calls by dose curve; note: nearly all actives have a fitted effect of over 50% in size); conditions: Potency: AChE activity; outcome: AChE activity
# Procedure, shortened: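 Human SH-SY5Y cells were plated overnight at 37 C, exposed to compound for 30 min at 37 C, 5% CO2, then given acetylthiocholine plus Thiolite Green for 40 min at room temperature; thiocholine fluorescence (Ex/Em 490/520 nm) reports endogenous AChE activity.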
# [3] = target: Cytochrome P450 2D6 (Homo sapiens) (UniProt P10635); experiment: Cytochrome P450 Family 2 Subfamily D Member 6 (CYP2D6) small molecule antagonists: luciferase reporter qHTS assay (AID 1671196); note: nearly all actives have a fitted effect of over 50% in size; note: potency is the fitted concentration of half-maximal effect
# Cytochrome P450 2D6 (Homo sapiens), sequence (P10635 whole entry, looked up): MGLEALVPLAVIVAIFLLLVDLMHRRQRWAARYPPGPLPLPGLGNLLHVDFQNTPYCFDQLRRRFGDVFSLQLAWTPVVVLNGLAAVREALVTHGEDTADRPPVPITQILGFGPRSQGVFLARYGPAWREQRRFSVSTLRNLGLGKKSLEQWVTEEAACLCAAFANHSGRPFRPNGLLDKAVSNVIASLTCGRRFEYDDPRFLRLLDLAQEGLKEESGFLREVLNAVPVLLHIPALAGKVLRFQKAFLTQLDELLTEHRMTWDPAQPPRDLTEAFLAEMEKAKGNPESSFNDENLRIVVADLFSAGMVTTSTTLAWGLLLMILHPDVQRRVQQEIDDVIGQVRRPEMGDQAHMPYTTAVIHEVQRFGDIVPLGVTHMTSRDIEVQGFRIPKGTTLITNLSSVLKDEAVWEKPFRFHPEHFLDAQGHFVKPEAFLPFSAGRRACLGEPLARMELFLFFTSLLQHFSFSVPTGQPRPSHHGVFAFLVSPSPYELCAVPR
# Procedure, shortened: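 Luminescence (RLU), read 20 min after detection reagent, indicated CYP2D6 conversion of proluciferin to luciferin during a 1 h NADPH-dependent reaction at room temperature.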
# [4] = target: Cytochrome P450 2C19 (Homo sapiens) (UniProt P33261); experiment: Cytochrome P450 Family 2 Subfamily C Member 19 (CYP2C19) small molecule antagonists: luciferase reporter qHTS assay (AID 1671197); note: series mostly up to about 120 µM; nearly all actives have a fitted effect of over 65% in size
# Cytochrome P450 2C19 (Homo sapiens), sequence (P33261 whole entry, looked up): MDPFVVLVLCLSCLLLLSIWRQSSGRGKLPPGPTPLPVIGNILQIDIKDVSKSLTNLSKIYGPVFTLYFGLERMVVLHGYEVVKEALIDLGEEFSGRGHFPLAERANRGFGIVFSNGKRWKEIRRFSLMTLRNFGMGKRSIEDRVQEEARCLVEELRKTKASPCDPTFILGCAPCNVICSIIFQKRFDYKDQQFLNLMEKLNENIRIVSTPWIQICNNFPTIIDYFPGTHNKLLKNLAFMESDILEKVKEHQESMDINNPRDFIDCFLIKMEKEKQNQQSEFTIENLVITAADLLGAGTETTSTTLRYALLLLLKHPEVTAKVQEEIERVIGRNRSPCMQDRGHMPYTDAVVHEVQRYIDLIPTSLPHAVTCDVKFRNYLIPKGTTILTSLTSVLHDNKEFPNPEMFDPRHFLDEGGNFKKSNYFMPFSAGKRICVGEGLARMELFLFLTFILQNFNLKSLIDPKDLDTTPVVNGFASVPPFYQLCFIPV
# Procedure, shortened: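 CYP2C19 P450-Glo, 1536-well qHTS. Cpd + enzyme/proluciferin substrate 10 min RT; + NADPH regen, 37C 1 h; stop with luciferin detection reagent, 20 min RT, luminescence (RLU). Pos ctrl ketoconazole.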
# [5] = target: Cytochrome P450 2C9 (Homo sapiens) (UniProt P11712); experiment: Cytochrome P450 Family 2 Subfamily C Member 9 (CYP2C9) small molecule antagonists: luciferase reporter qHTS assay (AID 1671198); note: nearly all actives have a fitted effect of over 50% in size; note: potency is the fitted concentration of half-maximal effect
# Cytochrome P450 2C9 (Homo sapiens), sequence (P11712 whole entry, looked up): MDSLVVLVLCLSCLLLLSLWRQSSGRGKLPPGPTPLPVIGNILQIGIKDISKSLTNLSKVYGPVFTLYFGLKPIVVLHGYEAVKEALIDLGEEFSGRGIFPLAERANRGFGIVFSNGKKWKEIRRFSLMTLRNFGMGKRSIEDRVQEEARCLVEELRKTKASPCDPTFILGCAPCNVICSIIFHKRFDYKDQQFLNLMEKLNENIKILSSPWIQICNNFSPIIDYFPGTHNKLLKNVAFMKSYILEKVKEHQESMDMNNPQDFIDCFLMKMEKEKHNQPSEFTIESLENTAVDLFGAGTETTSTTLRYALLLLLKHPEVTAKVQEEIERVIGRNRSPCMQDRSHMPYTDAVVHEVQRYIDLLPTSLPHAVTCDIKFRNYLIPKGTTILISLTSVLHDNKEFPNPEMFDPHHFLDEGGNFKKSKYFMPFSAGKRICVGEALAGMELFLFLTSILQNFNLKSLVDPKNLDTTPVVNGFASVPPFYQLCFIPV
# Procedure, shortened: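 CYP2C9 activity was measured with a P450-Glo proluciferin substrate. Enzyme–substrate mix was held with compound for 10 min at room temperature, then NADPH regeneration solution was added for 1 h at 37C. Luciferin product was read as luminescence.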
# [6] = target: Cytochrome P450 1A2 (Homo sapiens) (UniProt P05177); experiment: Cytochrome P450 Family 1 Subfamily A Member 2 (CYP1A2) small molecule antagonists: luciferase reporter qHTS assay (AID 1671199); note: nearly all actives have a fitted effect of over 50% in size; note: potency is the fitted concentration of half-maximal effect
# Cytochrome P450 1A2 (Homo sapiens), sequence (P05177 whole entry, looked up): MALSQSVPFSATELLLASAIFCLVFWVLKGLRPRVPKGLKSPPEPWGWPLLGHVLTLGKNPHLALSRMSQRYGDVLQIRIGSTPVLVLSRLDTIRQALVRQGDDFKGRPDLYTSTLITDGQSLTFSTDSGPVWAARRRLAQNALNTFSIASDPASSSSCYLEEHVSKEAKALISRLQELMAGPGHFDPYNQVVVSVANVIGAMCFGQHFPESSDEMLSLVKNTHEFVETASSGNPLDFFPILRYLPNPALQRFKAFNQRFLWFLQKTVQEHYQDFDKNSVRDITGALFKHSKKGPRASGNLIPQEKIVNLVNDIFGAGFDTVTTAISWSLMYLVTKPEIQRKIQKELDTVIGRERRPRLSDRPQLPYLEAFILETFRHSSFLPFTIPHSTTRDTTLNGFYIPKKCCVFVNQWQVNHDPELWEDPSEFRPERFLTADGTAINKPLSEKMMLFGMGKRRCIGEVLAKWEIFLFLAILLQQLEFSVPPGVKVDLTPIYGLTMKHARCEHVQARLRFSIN
# Procedure, shortened: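 CYP1A2 turnover of a luminogenic substrate was quantified after 1 h with NADPH regeneration at room temperature. Furafylline served as positive control.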
# [7] = target: Voltage-gated inwardly rectifying potassium channel KCNH2 (Homo sapiens) (UniProt Q12809); experiment: Human Ether-a-go-go-Related Gene (hERG) channel small molecule antagonists: fluorescence cell-based qHTS assay (AID 1671200)
# Voltage-gated inwardly rectifying potassium channel KCNH2 (Homo sapiens), sequence (Q12809 whole entry, looked up): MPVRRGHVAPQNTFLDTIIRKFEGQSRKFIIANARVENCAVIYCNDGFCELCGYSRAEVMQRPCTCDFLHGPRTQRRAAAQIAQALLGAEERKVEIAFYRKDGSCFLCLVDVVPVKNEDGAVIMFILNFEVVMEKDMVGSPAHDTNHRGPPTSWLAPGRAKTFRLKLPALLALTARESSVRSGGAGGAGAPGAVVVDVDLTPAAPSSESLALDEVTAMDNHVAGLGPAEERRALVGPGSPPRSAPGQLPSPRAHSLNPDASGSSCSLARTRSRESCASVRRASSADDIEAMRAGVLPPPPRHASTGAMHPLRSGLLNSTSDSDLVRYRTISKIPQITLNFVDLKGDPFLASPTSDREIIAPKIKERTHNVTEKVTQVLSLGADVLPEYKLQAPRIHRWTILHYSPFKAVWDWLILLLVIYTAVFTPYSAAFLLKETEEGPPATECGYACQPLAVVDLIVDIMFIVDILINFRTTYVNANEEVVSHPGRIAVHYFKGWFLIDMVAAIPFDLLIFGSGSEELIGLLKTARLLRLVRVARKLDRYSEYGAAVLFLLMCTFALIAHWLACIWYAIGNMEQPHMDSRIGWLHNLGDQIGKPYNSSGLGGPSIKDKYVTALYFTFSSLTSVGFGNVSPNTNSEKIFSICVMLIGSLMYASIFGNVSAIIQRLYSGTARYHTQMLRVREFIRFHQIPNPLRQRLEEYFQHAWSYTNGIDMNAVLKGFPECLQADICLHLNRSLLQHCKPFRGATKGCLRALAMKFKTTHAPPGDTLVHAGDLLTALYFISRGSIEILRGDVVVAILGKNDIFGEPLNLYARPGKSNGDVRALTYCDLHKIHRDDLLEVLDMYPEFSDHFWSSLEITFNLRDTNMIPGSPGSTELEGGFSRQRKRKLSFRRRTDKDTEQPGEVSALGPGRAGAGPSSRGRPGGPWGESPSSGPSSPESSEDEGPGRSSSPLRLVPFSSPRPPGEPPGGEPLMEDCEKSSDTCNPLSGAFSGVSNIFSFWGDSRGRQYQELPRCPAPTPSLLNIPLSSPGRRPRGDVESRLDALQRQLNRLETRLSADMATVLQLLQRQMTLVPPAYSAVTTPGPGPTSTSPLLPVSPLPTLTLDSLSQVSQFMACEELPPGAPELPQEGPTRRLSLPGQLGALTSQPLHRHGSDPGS
# Procedure, shortened: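 U2OS cells expressing the channel were plated at 1000 cells/well, incubated overnight at 37 C, then loaded with FluxOR II thallium-sensitive dye for 1 h at room temperature in the dark, with a further 10 min at room temperature before stimulation.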
# [8] = target: Cytochrome P450 3A4 (Homo sapiens) (UniProt P08684); experiment: Cytochrome P450 Family 3 Subfamily A Member 4 (CYP3A4) small molecule antagonists: luciferase reporter qHTS assay (AID 1671201)
# Cytochrome P450 3A4 (Homo sapiens), sequence (P08684 whole entry, looked up): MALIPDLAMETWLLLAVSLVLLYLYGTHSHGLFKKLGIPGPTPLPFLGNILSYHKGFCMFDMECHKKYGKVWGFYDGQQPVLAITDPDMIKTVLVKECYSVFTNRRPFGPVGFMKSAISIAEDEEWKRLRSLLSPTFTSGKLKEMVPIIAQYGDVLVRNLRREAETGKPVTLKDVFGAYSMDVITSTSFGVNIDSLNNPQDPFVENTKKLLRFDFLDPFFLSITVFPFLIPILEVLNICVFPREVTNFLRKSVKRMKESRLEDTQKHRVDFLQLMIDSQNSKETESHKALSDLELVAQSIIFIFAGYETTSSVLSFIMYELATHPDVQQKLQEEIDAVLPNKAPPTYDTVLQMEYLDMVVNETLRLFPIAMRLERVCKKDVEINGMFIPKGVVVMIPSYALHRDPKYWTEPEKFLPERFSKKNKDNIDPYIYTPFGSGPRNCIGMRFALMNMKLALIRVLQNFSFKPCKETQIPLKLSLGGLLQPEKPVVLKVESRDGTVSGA
# Procedure, shortened: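 P450-Glo CYP3A4 system with proluciferin substrate; compounds preincubated 10 min RT with enzyme-substrate mix, then NADPH regeneration added for 1 h RT. Detection reagent 20 min, luminescence read as relative luminescence units.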
# [9] = target: Acetylcholinesterase (Homo sapiens) (UniProt P22303); experiment: Acetylcholinesterase (AChE) small molecule antagonists: enzyme-based qHTS assay with human liver microsomes (AID 1347399; calls by dose curve; note: nearly all actives have a fitted effect of over 60% in size); conditions: Potency: qHTS inhibition; outcome: qHTS inhibition
# Procedure, shortened: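 Recombinant human AChE (50 mU/mL in the enzyme mix) and human liver microsomes (0.25 mg/mL final) were preincubated with compound and NADPH (0.25 mg/mL final) for 30 min at 37 C. Acetylthiocholine/DTNB was then added; thiocholine was read colorimetrically after 10 min at room temperature.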
Compound,Potency [1],Potency [2],Potency [3],Potency [4],Potency [5],Potency [6],Potency [7],Potency [8],Potency [9]
CCc1ccc(C2CCNCC2)cc1,inactive,inactive,0.617 µM (active),inactive,inactive,inactive,inactive,inactive,–
C(COCC1CO1)OCC1CO1 (configuration not stated),inactive,inactive,–,inactive,–,inactive,inactive,inactive,inactive
BrCCc1ccccc1,inactive,inactive,–,inactive,–,inactive,inactive,inactive,–
C#CCOC(=O)/C=C(C)/C=C/CC(C)CCCC(C)C (configuration not stated),inactive,inactive,inactive,–,31.7 µM (active),28.3 µM (active),–,inactive,–
